Compound activity (PubChem BioAssay)
PLK1 PBD block – qHTS for Inhibitors of PLK1-PDB (polo-like kinase 1 - polo-box domain): Primary Screen; Plk1 PBD binding of FITC phosphopeptide, fluorescence polarization; Potency, µM, without a hit: max response, negative = inhibition, actives largely listed as inhibitors; 2.8% of 360,000 active; AID 720504, 2013; further: potency means the concentration at half of the fitted maximal effect; series mostly up to about 57 µM; nearly all actives have a fitted effect of over 65% in size
VDR inh – Inhibitors of the vitamin D receptor (VDR): qHTS | Vitamin D3 receptor (Homo sapiens), P11473 | Potency, µM, for the others: max response, negative = inhibition, usual class: inhibitors | VDR-SRC2-3 peptide fluorescence polarization, 2 h | 0.93% of 400,000 active; further: potency means the concentration at half of the fitted maximal effect
Target sequence (P11473 whole entry, looked up): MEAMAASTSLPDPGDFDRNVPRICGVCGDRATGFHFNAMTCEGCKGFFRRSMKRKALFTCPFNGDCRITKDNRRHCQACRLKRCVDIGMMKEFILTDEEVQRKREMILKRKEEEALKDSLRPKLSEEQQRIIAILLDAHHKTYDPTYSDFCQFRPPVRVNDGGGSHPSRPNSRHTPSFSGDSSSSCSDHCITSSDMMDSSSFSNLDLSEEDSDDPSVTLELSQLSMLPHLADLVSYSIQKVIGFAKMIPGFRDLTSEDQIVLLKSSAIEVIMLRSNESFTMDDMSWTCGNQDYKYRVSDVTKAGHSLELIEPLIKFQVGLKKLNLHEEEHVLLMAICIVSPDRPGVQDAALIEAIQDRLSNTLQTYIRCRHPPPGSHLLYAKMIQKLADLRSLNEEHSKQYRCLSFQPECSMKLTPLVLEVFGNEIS
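Reagent solutions, kept cold and dark, are dispensed first; compounds are then pinned in at 23 nl, plates briefly spun, and incubated 2 h at ambient temperature. Inhibition of VDR–SRC2-3 peptide binding is read by fluorescence polarization.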
Sfp inh – qHTS Assay for Inhibitors of Bacillus subtilis Sfp phosphopantetheinyl transferase (PPTase); AID 1490, 2009; 4'-phosphopantetheinyl transferase ffp (Bacillus subtilis), Q9F4F7; 3.5% of 310,000 active; Potency, µM, without a hit: largest response in the series, negative = inhibition, hits mostly inhibitors; Biochemical Sfp PPTase activity, qHTS;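 further: the enzyme is Sfp with the accession as filed and its product quenches rhodamine fluorescence; potency means the concentration at half of the fitted maximal effect; 0% = enzyme reaction without inhibitor and -100% = no enzyme wells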
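With Hepes-Na pH 7.6 buffer containing 10 mM MgCl2, Sfp (15 nM) modified BHQ-2-YbbR (12.5 uM) using rhodamine-CoA (5 uM). Two reads 30 minutes apart at 525/598 nm yielded each well's rate.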
CCT chaperon mod – High-Throughput Screening for Modulators of Cytosolic Chaperonin Activity; purified chaperonin ATPase assay, HTRF ADP detection, 30 min; activity change, % (concentration not given with the values), hits read low; 0.3% of 360,000 active; in the data active means activity change below about -30%
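Nucleotide hydrolysis assay: TRiC at 20–40 nM final (set by batch activity) with 10 uM ATP, 30 min at 37 °C, in presence of 76 uM compound. Detection by competitive ADP HTRF, 30 min ambient.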
MmCpn inh – Inhibitors of TCP-1 ring complex (TRiC) of Methanococcus maripaludis (MmCpn): qHTS | purified Mm-Cpn ATPase, ADP Transcreener TR-FRET | Potency, µM (series often up to 76.9 µM), without a hit: top-dose activity, negative = inhibition, most hits filed as inhibitors | 0.031% of 330,000 active | Chaperonin Mm-Cpn (Methanococcus maripaludis); further: potency means the concentration at half of the fitted maximal effect; nearly all actives have a fitted effect of over 80% in size
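ATP (10 uM final) was added to archaeal chaperonin (25 nM final) after 10 min exposure to test compound at 37°C; after 30 min further incubation, ADP was detected by competitive TR-FRET.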
G9a block – qHTS Assay for Inhibitors of Histone Lysine Methyltransferase G9a; G9a H3K9 monomethylation, AlphaScreen, 2 h; Potency, µM (series often up to 102 µM), inactives show at the highest dose activity, negative = inhibition, usual class: inhibitors; 8.8% of 350,000 active; AID 504332, 2011; further: potency means the concentration at half of the fitted maximal effect; nearly all actives have a fitted effect of over 75% in size
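Signal arises when biotinylated H3K9 peptide, once monomethylated, bridges streptavidin donor and antibody-captured acceptor beads. Enzyme at 20 nM was preincubated 15 min with test compounds; peptide 500 nM and SAM 20 uM then reacted for 2 h.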
Starred values were filed as active, the others as inactive; [ ] = another dose, or the depositor's remark. Rows were chosen to be rich in hits. Some 10% of all compounds tested hit in one or more screens of this group. Unless noted, the call rests on the fitted dose curve; in most records, active means well fitted curve in the direction sought with a large enough effect; inconclusive means small, poorly fitted or top-dose-only effect, or another doubt; inactive means no such curve, though single readings can be large; an effect the other way counts as inactive or inconclusive. Unless noted, on the % scale 0 is the no-effect control and ±100 the full control effect.

For OCCCc1nc2n(n1)C(c1ccccc1)C=C(c1ccccc1)N2 (stereo not given) the results were PLK1 PBD block -21%, VDR inh -3%, Sfp inh -6%, CCT chaperon mod -1, MmCpn inh -4% and G9a block 40µM*.
Screening CCC(Sc1nc2ncnc(N)c2[nH]1)C(=O)O (stereo not given) returned PLK1 PBD block -4%, VDR inh -17%, Sfp inh 9%, CCT chaperon mod 2, MmCpn inh 0% and G9a block 40µM*.
COc1ccc(CN2C(=O)c3cccnc3C2Nc2cc(Cl)ccc2OC)cc1 (stereo not given) was read as PLK1 PBD block -11%, VDR inh 4%, Sfp inh 2%, CCT chaperon mod -1, MmCpn inh -12% and G9a block inconclusive.
`CCS(=O)(=O)c1ncc(Cl)c(C(=O)Nc2c(C(=O)c3ccc(C)cc3)oc3ccccc23)n1` gave VDR inh 1% and G9a block -7%[59 µM].
`COc1ccc(C2C(C(=O)Nc3ccccc3)=C(C)Nc3c(C(=O)Nc4ccccc4)cnn32)cc1` (stereo not given) gave VDR inh 0% and G9a block -37%[59 µM].
`CCC(=O)Nc1ccc(-c2csc(NNC(C)=O)n2)cc1` gave PLK1 PBD block -24%, VDR inh 2%, Sfp inh -18%, CCT chaperon mod 1, MmCpn inh -1% and G9a block 14µM*.
For COc1ccc(N2CCN(CC(O)COc3ccc(F)cc3)CC2)cc1 (stereo not given) the results were PLK1 PBD block -4%, VDR inh 23%, Sfp inh -2%, CCT chaperon mod -2, MmCpn inh 2% and G9a block 16µM*.
`Cc1ccc(OCC(=O)N/N=C/C=C/c2ccco2)cc1` gave PLK1 PBD block inconclusive, VDR inh inconclusive, Sfp inh 35µM*, CCT chaperon mod -2, MmCpn inh 0% and G9a block -23%[59 µM].
Screening CCN1CCN(C(=S)Nc2ccccc2Cl)CC1 returned PLK1 PBD block 1%, VDR inh 6%, Sfp inh -2%, CCT chaperon mod 0, MmCpn inh 1% and G9a block 19%[2.33 µM].
COc1ccc(-c2cn3cc(C)ccc3n2)cc1F was read as PLK1 PBD block 9.5µM*, VDR inh inconclusive, Sfp inh 10%, CCT chaperon mod 1, MmCpn inh -3% and G9a block 3%[12.7 µM].
For CCN(C(=O)CSc1nnc2ccccn12)c1c(N)n(Cc2ccccc2)c(=O)[nH]c1=O the results were PLK1 PBD block -8%, VDR inh -5%, Sfp inh -17%, CCT chaperon mod 1, MmCpn inh 1% and G9a block 50µM*.
Screening CC(C)OC(=O)[C@@H]1CC[C@H](C)[C@@H](CCC[C@@H]2C[C@@H](O)C[C@H](CC#N)O2)O1 returned VDR inh 3% and Sfp inh 16%.
`CCC12CCCN3CCC4(C(=C(C(=O)OC)C1)Nc1ccccc14)C32` (stereo not given) gave PLK1 PBD block -4%, VDR inh -29%, Sfp inh -1%, CCT chaperon mod -4, MmCpn inh 1% and G9a block 2.8µM*.
COc1ccc2cc3cc(C(=O)Nc4cc(C)c(Cl)cc4OC)oc3nc2c1 was read as VDR inh -5% and G9a block -4%[59 µM].
`Cc1ccccc1OC1=NS(=O)(=O)c2ccccc21` gave PLK1 PBD block 30µM*, VDR inh -12%, Sfp inh 11%, CCT chaperon mod 4, MmCpn inh 1% and G9a block inconclusive.
Screening Cc1cccc(NC(=O)CSc2nccn2Cc2ccc(F)cc2)c1C returned VDR inh 5% and G9a block -3%[59 µM].
For C=CCNC(=S)/C(=C(/[O-])c1ccc([N+](=O)[O-])cc1)[n+]1ccccc1 the results were PLK1 PBD block -21%, VDR inh 11%, Sfp inh 4%, CCT chaperon mod -2, MmCpn inh 0% and G9a block 45µM*.
CC(=O)Nc1cccc(NC(=O)Cn2cnc3c2c(=O)n(C)c(=O)n3C)c1 was read as VDR inh -14% and G9a block 8%[59 µM].
For Cc1ccc(N(Cc2cc(=O)[nH]c3ccccc23)C(=O)CCl)c(C)c1 the results were PLK1 PBD block inconclusive, VDR inh -17%, Sfp inh -12%, CCT chaperon mod 2, MmCpn inh -1% and G9a block 50µM*.
For CCOc1ccc(NC(=O)c2c(C)oc3nc(C)nc(N4CCOCC4)c23)cc1 the results were VDR inh 15% and G9a block -20%[59 µM].
Screening COc1cc(/C=C/C(=O)OCC(=O)Nc2cc(S(=O)(=O)N3CCCCC3)ccc2C)ccc1O returned PLK1 PBD block -10%, VDR inh 5%, Sfp inh 15%, CCT chaperon mod 0, MmCpn inh -29% and G9a block -3%[59 µM].
`CCCOc1ccc(N2C(=O)CC(N(CCc3ccc(OC)cc3)C(=O)c3cccc(F)c3)C2=O)cc1` (stereo not given) gave PLK1 PBD block 2%, VDR inh 4%, Sfp inh 2%, CCT chaperon mod -1, MmCpn inh 0% and G9a block 45µM*.
`CCN(CC)c1ccc(NC(=O)C2CC(=O)N(Cc3ccccc3)C2)cc1` (stereo not given) gave PLK1 PBD block -21%, VDR inh -12%, Sfp inh -22%, CCT chaperon mod 5, MmCpn inh -6% and G9a block 11µM*.
Screening Cc1ccc(NC(=O)CSc2nnc(C)c(=O)n2N)c(C)c1 returned PLK1 PBD block -7%, VDR inh -7%, Sfp inh -11%, CCT chaperon mod -2, MmCpn inh -1% and G9a block 1.8µM*.
CCc1ccc(NC(=O)N2CCC(N3CCN(Cc4ccc(C)cc4)C(=O)C3=O)CC2)cc1 was read as VDR inh 12% and G9a block 17%[59 µM].
CC(=O)Nc1ccc(N2C(=O)CC(N3CC(C)OC(C)C3)C2=O)cc1 (stereo not given) was read as PLK1 PBD block -4%, VDR inh 0%, Sfp inh -18%, CCT chaperon mod -1, MmCpn inh 1% and G9a block 22µM*.
Screening COc1ccccc1N1CCN(C(=O)c2cc(-c3ccc(F)cc3)[nH]c2C)CC1 returned PLK1 PBD block -5%, VDR inh 10%, Sfp inh 0%, CCT chaperon mod 1, MmCpn inh 2% and G9a block 50µM*.
